66 compounds from the antibiotic and cytotoxicity screens of Wong et al. (2023) can be followed below.

In all, about 39,000 compounds went through this assay and about 3,300 (8.5%) were called active. The list comes from a sample in which actives are over-represented; it also holds similar structures and randomly drawn compounds.

The experiment relates to HepG2. Description: cytotoxicity call (relative viability < 0.9). The note with it: 10 µM.
Regarding `COc1cccc(S(=O)(=O)N(C)C[C@H]2Oc3ncc(C#CC(C)C)cc3C(=O)N([C@H](C)CO)C[C@@H]2C)c1`, the cytotoxicity call was “inactive”. As for `CC(C)CC#Cc1cnc2c(c1)C(=O)N([C@@H](C)CO)C[C@@H](C)[C@@H](CN(C)C(=O)c1ccc3c(c1)OCO3)O2`, the entry is “inactive”; as for `C[C@H]1CCCCO[C@@H](CN(C)C(=O)NC2CCCCC2)[C@@H](C)CN([C@@H](C)CO)C(=O)c2cc(NC(=O)CCC(F)(F)F)ccc2O1`, “inactive”; as for `O=C(O)c1cc2cc(F)ccc2s1`, “inactive”.

`COc1ccc2c3c([nH]c2c1)[C@H](CO)N(C[C@]13CCN(CC1)C(=O)Nc1ccc2c(c1)OCO2)C(=O)Nc1ccc(cc1)F`: the cytotoxicity call was “inactive”. Under `O=C(NO)c1ccc(C(=O)N/N=C/[C@H](O)[C@@H](O)[C@H](O)[C@H](O)CO)cc1` stands “inactive”; under `Cc1noc(C)c1S(=O)(=O)Nc1cccc2c1O[C@@H](CN(C)S(C)(=O)=O)[C@@H](C)CN([C@H](C)CO)C2=O`, “inactive”. As for `COc1ccc(-c2cc(=O)c3c(O)c(OC)c(OC)c(OC)c3o2)cc1OC`, the entry is “active”; as for `C[C@H](CO)N1C[C@H](C)[C@H](CN(C)Cc2ccc(Cl)c(Cl)c2)Oc2ccc(NS(=O)(=O)c3ccc(Cl)cc3)cc2C1=O`, “active”; as for `C[C@H](CO)N1C[C@H](C)[C@H](CN(C)S(=O)(=O)c2ccc(F)cc2)Oc2ccc(NC(=O)c3ccncc3)cc2CC1=O`, “inactive”. In the case of `O=C(C[C@@H]1CC=CCC[C@@H](Cc2ccc(F)cc2)C(=O)OC[C@H](Cc2c[nH]c3ccccc23)NC1=O)N[C@@H](CO)Cc1ccccc1`, the cytotoxicity call was “active”.

Take `C[C@@H]1CN([C@H](C)CO)C(=O)c2cc(NS(=O)(=O)c3ccc(F)cc3)ccc2O[C@@H](C)CCCCO[C@H]1CN(C)C(=O)Nc1ccc(F)cc1`: the cytotoxicity call was “inactive”.

`COCC(=O)N(C)C[C@@H]1Oc2cc(-c3ccc(C#N)cc3)ccc2S(=O)(=O)N([C@@H](C)CO)C[C@H]1C`: the cytotoxicity call is “inactive”. For the compound `C[C@@H]1CCCCO[C@H](CN(C)C(=O)C2CCCCC2)[C@@H](C)CN([C@H](C)CO)C(=O)c2cc(NC(=O)c3ccccc3)ccc2O1`, the cytotoxicity call was “inactive”. Under `C[C@@H](O)CNC(=O)C(=O)NC(C)(C)C` stands “inactive”. As for `C[C@@H]1CN([C@@H](C)CO)C(=O)c2cc(NS(=O)(=O)c3cccs3)ccc2O[C@H]1CN(C)Cc1ccncc1`, the entry is “inactive”; as for `Cc1ccc(C(=O)c2ccc(Oc3ccccc3)cc2)cc1`, “inactive”; as for `COc1ccc2c3c(n(c2c1)C)[C@H](CO)N(C[C@]13CCN(CC1)C(=O)CN1CCOCC1)C(=O)Nc1ccc(cc1)F`, “inactive”. As for `CC[C@@]1(C)N[C@H](C(=O)O)CS1`, the entry is “inactive”. As to `C[C@H]1CCCCO[C@@H](CN(C)S(=O)(=O)c2ccc(Cl)cc2)[C@@H](C)CN([C@@H](C)CO)C(=O)c2cc(NS(=O)(=O)c3ccccc3)ccc2O1`, the cytotoxicity call was “inactive”.

Consider `C[C@@H]1CN([C@H](C)CO)C(=O)Cc2cc(NS(=O)(=O)c3cccs3)ccc2O[C@@H]1CN(C)S(=O)(=O)c1ccc(F)cc1`, for which the cytotoxicity call is “inactive”. As for `Cc1noc(C)c1S(=O)(=O)N(C)C[C@@H]1Oc2ccc(NC(=O)Cc3ccccc3)cc2CC(=O)N([C@@H](C)CO)C[C@H]1C`, the entry is “inactive”.

Take `COc1cccc(S(=O)(=O)N2C[C@@H](O)COC[C@@H]3O[C@@H](CC(=O)N4CCOCC4)CC[C@H]32)c1`: the cytotoxicity call is “inactive”. As for `COc1ccc(NC(=O)Nc2ccc3c(c2)C(=O)N([C@@H](C)CO)C[C@@H](C)[C@@H](CN(C)S(=O)(=O)c2c(C)noc2C)OCCCC[C@@H](C)O3)cc1`, the entry is “inactive”. Under `COc1ccc(NC(=O)N(C)C[C@H]2Oc3ncc(C#CCN(C)C)cc3C(=O)N([C@H](C)CO)C[C@H]2C)cc1` stands “inactive”. As for `C[C@H](CO)N1C[C@H](C)[C@H](CN(C)Cc2ccc(Oc3ccccc3)cc2)Oc2ccc(NC(=O)CCCN(C)C)cc2CC1=O`, the cytotoxicity call is “inactive”. As for `Cc1cccc(S(=O)(=O)N2C[C@H](O)COC[C@H]3O[C@@H](CC(=O)NCc4ccncn4)CC[C@@H]32)c1`, the entry is “inactive”. As for `C[C@@H]1CN([C@@H](C)CO)C(=O)Cc2cc(NC(=O)Nc3ccc(F)cc3)ccc2O[C@H]1CN(C)Cc1ccc(C(=O)Nc2ccccc2N)cc1`, the entry is “inactive”; as for `C[C@@H]1CN([C@H](C)CO)C(=O)Cc2cc(NC(=O)Nc3ccc(C(F)(F)F)cc3)ccc2O[C@H]1CN(C)Cc1ccc(Cl)c(Cl)c1`, “inactive”. As for `C[C@@H]1CN([C@H](C)CO)C(=O)c2cc(NC(=O)Nc3ccc4c(c3)OCO4)ccc2O[C@@H](C)CCCCO[C@@H]1CN(C)Cc1ccc(Cl)c(Cl)c1`, the entry is “active”; as for `C[C@@H]1CN([C@H](C)CO)S(=O)(=O)c2ccc(C#CCN(C)C)cc2O[C@H]1CN(C)S(=O)(=O)c1cccc(F)c1`, “inactive”. As to `O=C(CNCCO)Nc1ccc(F)c(Cl)c1`, the cytotoxicity call is “inactive”. As for `CC(C)NC(=O)Nc1ccc2c(c1)C(=O)N([C@@H](C)CO)C[C@@H](C)[C@H](CN(C)Cc1ccc(C(=O)O)cc1)O2`, the entry is “inactive”.

In the case of `C[C@@H]1CN([C@@H](C)CO)C(=O)c2cc(NS(=O)(=O)c3cn(C)cn3)ccc2O[C@@H](C)CCCCO[C@H]1CN(C)S(=O)(=O)c1cn(C)cn1`, the cytotoxicity call is “inactive”. Under `COC(=O)C[C@@H]1CC[C@@H]2[C@H](COC[C@H](O)CN2S(=O)(=O)c2ccccc2C)O1` stands “inactive”; under `C[C@@H]1CCCCO[C@H](CN(C)Cc2ccc3c(c2)OCO3)[C@H](C)CN([C@@H](C)CO)C(=O)c2cc(NS(=O)(=O)c3ccccc3)ccc2O1`, “active”.

In the case of `C[C@@H]1CN([C@H](C)CO)C(=O)c2cc(NC(=O)Nc3ccccc3)ccc2O[C@@H](C)CCCCO[C@@H]1CN(C)Cc1ccc2c(c1)OCO2`, the cytotoxicity call was “inactive”.

For the compound `C[C@@H]1CCCCO[C@@H](CN(C)C(=O)Nc2ccccc2)[C@H](C)CN([C@H](C)CO)C(=O)c2cc(NC(=O)Nc3ccc(C(F)(F)F)cc3)ccc2O1`, the cytotoxicity call is “inactive”. Under `COCC#Cc1ccc([C@H]2[C@H]3CN(C(=O)CN4CCOCC4)CC(=O)N3[C@H]2CO)cc1` stands “inactive”; under `COCC#Cc1ccc2c(c1)O[C@@H](CN(C)C(=O)Nc1ccccc1F)[C@@H](C)CN([C@@H](C)CO)S2(=O)=O`, “inactive”; under `C[C@@H]1CCCCO[C@@H](CN(C)C(=O)Nc2cccc3ccccc23)[C@H](C)CN([C@H](C)CO)C(=O)c2cc(NC(=O)C3CCCCC3)ccc2O1`, “active”. With `Cc1noc(C)c1S(=O)(=O)N(C)C[C@H]1Oc2ccc(NC(=O)NC(C)C)cc2CC(=O)N([C@@H](C)CO)C[C@@H]1C`, the cytotoxicity call is “inactive”. As for `C[C@H](CO)N1C[C@H](C)[C@@H](CN(C)S(=O)(=O)c2ccc(F)cc2)Oc2ncc(-c3ccncc3)cc2C1=O`, the entry is “inactive”; as for `CC(C)NC(=O)Nc1ccc2c(c1)CC(=O)N([C@@H](C)CO)C[C@@H](C)[C@H](CN(C)S(=O)(=O)c1ccc(F)cc1)O2`, “inactive”. As for `Cc1noc(C)c1NC(=O)Nc1ccc2c(c1)C(=O)N([C@H](C)CO)C[C@H](C)[C@H](CN(C)Cc1ccccc1)OCCCC[C@H](C)O2`, the entry is “inactive”. As for `COc1ccc(NC(=O)Nc2ccc3c(c2)C(=O)N([C@@H](C)CO)C[C@@H](C)[C@@H](CN(C)Cc2ccc(Cl)c(Cl)c2)OCCCC[C@H](C)O3)cc1`, the entry is “inactive”. For the compound `C[C@H](CO)N1C[C@H](C)[C@H](CN(C)S(=O)(=O)c2cccs2)Oc2ccc(NS(=O)(=O)c3ccc(F)cc3)cc2CC1=O`, the cytotoxicity call was “inactive”. Under `C[C@H](CO)N1C[C@H](C)[C@H](CN(C)C(=O)NC2CCCCC2)OCCCC[C@H](C)Oc2ccc(NC(=O)CCC(F)(F)F)cc2C1=O` stands “inactive”; under `C[C@@H]1CCCCO[C@H](CN(C)C(=O)Nc2cccc3ccccc23)[C@H](C)CN([C@@H](C)CO)C(=O)c2cc(NC(=O)Nc3ccc(C(F)(F)F)cc3)ccc2O1`, “active”. As for `CC(=O)OC1CC(OC(C)=O)C2(C)C(CC(O)C3(C)C2CCC2(C)C(c4ccoc4)OC(=O)C4OC423)C1(C)C` (stereo unspecified), the entry is “inactive”; as for `O=C(NCCO)c1cc2ccccc2oc1=O`, “inactive”.

As for `C[C@H](CO)N1C[C@H](C)[C@@H](CN(C)C(=O)Cc2ccncc2)Oc2cc(C#CC3(O)CCCC3)ccc2S1(=O)=O`, the cytotoxicity call was “inactive”. Under `CC(C)c1cn(CC[C@H]2CC[C@H](N)[C@@H](CO)O2)nn1` stands “inactive”.

For the compound `CC(C)N1C[C@H](C)[C@@H](CN(C)Cc2ccccc2Cl)Oc2c(NC(=O)c3ccncc3)cccc2C1=O`, the cytotoxicity call was “inactive”. Consider `Cc1noc(C)c1S(=O)(=O)Nc1ccc2c(c1)C(=O)N([C@@H](C)CO)C[C@@H](C)[C@@H](CN(C)S(=O)(=O)c1ccccc1)O2`, for which the cytotoxicity call was “inactive”.

`C[C@H]1CCCCO[C@@H](CN(C)C)[C@@H](C)CN([C@@H](C)CO)C(=O)c2cc(NC(=O)Nc3ccc(C(F)(F)F)cc3)ccc2O1`: the cytotoxicity call is “active”. Under `COc1ccc(CN(C)C[C@H]2OCCCC[C@@H](C)Oc3ccc(NC(=O)c4ccncc4)cc3C(=O)N([C@H](C)CO)C[C@@H]2C)cc1` stands “inactive”; under `C[C@H]1CCCCO[C@H](CN(C)Cc2ccc3c(c2)OCO3)[C@@H](C)CN([C@@H](C)CO)C(=O)c2cc(NS(=O)(=O)c3ccc(F)cc3)ccc2O1`, “inactive”; under `Nc1nc(=O)c2c([nH]1)NCC(CNc1ccc(C(=O)NC(CCC(=O)O)C(=O)O)cc1)=N2` (stereo unspecified), “inactive”. Under `CCCNC(=O)N1C[C@]2(CCN(CC2)S(=O)(=O)c2ccc(cc2)OC)c2c(n(c3cc(ccc23)OC)C)[C@@H]1CO` stands “active”; under `C[C@@H]1CN([C@@H](C)CO)C(=O)Cc2cc(NC(=O)Cc3ccccc3)ccc2O[C@@H]1CN(C)Cc1ccc(C(F)(F)F)cc1`, “active”. In the case of `O=C(/C=C/c1ccc(O)c(O)c1)O[C@@H]1C[C@](OC(=O)/C=C/c2ccc(O)c(O)c2)(C(=O)O)C[C@@H](O)[C@H]1O`, the cytotoxicity call was “inactive”. Under `C[C@@H]1CN([C@H](C)CO)C(=O)c2cccc(NS(=O)(=O)c3cccs3)c2O[C@H]1CN(C)C(=O)Nc1cccc2ccccc12` stands “inactive”; under `O=C(O[C@@H]1O[C@@H]2COC(=O)c3cc(Oc4c(C(=O)O)cc(O)c(O)c4O)c(O)c(O)c3-c3c(cc(O)c(O)c3O)C(=O)O[C@H]2[C@H](OC(=O)c2cc(O)c(O)c(O)c2)[C@H]1OC(=O)c1cc(O)c(O)c(O)c1)c1cc(O)c(O)c(O)c1`, “inactive”; under `CN1CCC(=C2c3ccccc3Sc3ccccc32)CC1.O=C(O)C=CC(=O)O`, “active”. For `C[C@@H]1CCCCO[C@H](CN(C)C(=O)Nc2ccccc2)[C@@H](C)CN([C@H](C)CO)C(=O)c2cc(NS(=O)(=O)c3ccc(Cl)cc3)ccc2O1`, the cytotoxicity call was “inactive”.
